# Key:
# [1] = target: T1, Interleukin-1 receptor-associated kinase 4 (Homo sapiens) (UniProt Q9NWZ3); settings: at 1 µM
# T1 sequence (whole entry): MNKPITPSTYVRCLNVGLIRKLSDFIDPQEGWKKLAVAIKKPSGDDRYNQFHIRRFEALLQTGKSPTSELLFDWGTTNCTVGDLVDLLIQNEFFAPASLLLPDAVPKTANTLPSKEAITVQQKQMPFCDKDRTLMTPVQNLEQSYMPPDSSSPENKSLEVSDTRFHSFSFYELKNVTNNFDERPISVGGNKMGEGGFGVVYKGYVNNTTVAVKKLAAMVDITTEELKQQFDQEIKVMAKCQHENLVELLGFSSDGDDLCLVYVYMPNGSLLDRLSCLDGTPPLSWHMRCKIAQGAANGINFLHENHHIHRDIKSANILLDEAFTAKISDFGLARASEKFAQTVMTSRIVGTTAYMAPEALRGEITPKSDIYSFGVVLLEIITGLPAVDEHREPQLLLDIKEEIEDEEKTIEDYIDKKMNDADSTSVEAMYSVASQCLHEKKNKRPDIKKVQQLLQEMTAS
# [2] = target: T1, Interleukin-1 receptor-associated kinase 4 (Homo sapiens); settings: at 10 µM
# [3] = target: Insulin receptor-related protein (Homo sapiens) (UniProt P14616); settings: at 1 µM
# [4] = target: Insulin receptor-related protein (Homo sapiens) (UniProt P14616); settings: at 10 µM
# [5] = target: T2, Tyrosine-protein kinase ITK/TSK (Homo sapiens) (UniProt Q08881); settings: at 1 µM
# T2 sequence (whole entry): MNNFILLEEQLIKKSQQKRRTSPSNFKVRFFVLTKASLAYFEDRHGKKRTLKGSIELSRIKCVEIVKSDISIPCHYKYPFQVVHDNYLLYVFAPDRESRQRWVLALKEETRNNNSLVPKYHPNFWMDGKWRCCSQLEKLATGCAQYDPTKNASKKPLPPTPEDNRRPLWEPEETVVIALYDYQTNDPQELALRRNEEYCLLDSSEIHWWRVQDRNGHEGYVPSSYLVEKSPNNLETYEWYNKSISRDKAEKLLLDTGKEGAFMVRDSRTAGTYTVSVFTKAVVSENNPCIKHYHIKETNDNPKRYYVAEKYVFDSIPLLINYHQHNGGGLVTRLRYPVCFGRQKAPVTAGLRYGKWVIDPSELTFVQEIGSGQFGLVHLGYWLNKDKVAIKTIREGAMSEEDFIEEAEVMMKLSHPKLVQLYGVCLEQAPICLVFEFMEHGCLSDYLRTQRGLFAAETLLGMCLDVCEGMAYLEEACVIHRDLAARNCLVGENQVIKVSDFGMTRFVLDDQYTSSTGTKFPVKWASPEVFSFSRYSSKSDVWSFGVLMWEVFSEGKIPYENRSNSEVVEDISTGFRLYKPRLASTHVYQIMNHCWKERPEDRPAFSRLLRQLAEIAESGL
# [6] = target: T2, Tyrosine-protein kinase ITK/TSK (Homo sapiens); settings: at 10 µM
# [7] = target: Tyrosine-protein kinase JAK2 (Homo sapiens) (UniProt O60674); settings: at 1 µM
# [8] = target: Tyrosine-protein kinase JAK2 (Homo sapiens) (UniProt O60674); settings: at 10 µM
# [9] = target: T3, Tyrosine-protein kinase JAK3 (Homo sapiens) (UniProt P52333); settings: at 1 µM
# T3 sequence (whole entry): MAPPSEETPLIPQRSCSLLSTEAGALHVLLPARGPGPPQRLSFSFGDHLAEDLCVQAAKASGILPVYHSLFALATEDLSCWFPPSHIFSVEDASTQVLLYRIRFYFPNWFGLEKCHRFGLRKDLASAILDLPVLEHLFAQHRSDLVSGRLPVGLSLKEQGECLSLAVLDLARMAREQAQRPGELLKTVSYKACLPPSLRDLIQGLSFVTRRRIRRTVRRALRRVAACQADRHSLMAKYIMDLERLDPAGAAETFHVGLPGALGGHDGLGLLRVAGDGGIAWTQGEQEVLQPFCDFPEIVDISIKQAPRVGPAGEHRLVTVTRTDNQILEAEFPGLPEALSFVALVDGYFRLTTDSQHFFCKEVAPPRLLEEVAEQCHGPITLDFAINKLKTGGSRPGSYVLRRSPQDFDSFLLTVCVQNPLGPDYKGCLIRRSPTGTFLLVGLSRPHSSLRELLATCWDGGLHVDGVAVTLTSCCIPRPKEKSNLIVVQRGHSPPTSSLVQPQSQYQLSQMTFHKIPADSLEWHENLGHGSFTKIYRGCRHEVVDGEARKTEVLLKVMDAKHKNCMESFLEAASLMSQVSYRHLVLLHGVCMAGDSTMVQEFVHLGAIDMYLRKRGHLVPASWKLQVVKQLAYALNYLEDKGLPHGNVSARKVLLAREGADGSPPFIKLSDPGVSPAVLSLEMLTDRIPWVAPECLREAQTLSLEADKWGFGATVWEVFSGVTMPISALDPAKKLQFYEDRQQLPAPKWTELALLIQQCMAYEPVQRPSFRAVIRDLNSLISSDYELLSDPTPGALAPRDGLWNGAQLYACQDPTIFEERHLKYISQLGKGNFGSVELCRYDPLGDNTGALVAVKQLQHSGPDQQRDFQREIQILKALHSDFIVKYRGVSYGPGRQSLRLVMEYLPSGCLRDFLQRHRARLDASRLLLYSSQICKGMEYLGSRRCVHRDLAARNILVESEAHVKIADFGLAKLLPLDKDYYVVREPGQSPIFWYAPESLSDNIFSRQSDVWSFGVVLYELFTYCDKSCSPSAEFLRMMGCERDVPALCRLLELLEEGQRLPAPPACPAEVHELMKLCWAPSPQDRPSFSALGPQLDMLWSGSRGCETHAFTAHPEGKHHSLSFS
# [10] = target: T3, Tyrosine-protein kinase JAK3 (Homo sapiens); settings: at 10 µM
# Sequence of Tyrosine-protein kinase JAK2 (Homo sapiens) (O60674 whole entry): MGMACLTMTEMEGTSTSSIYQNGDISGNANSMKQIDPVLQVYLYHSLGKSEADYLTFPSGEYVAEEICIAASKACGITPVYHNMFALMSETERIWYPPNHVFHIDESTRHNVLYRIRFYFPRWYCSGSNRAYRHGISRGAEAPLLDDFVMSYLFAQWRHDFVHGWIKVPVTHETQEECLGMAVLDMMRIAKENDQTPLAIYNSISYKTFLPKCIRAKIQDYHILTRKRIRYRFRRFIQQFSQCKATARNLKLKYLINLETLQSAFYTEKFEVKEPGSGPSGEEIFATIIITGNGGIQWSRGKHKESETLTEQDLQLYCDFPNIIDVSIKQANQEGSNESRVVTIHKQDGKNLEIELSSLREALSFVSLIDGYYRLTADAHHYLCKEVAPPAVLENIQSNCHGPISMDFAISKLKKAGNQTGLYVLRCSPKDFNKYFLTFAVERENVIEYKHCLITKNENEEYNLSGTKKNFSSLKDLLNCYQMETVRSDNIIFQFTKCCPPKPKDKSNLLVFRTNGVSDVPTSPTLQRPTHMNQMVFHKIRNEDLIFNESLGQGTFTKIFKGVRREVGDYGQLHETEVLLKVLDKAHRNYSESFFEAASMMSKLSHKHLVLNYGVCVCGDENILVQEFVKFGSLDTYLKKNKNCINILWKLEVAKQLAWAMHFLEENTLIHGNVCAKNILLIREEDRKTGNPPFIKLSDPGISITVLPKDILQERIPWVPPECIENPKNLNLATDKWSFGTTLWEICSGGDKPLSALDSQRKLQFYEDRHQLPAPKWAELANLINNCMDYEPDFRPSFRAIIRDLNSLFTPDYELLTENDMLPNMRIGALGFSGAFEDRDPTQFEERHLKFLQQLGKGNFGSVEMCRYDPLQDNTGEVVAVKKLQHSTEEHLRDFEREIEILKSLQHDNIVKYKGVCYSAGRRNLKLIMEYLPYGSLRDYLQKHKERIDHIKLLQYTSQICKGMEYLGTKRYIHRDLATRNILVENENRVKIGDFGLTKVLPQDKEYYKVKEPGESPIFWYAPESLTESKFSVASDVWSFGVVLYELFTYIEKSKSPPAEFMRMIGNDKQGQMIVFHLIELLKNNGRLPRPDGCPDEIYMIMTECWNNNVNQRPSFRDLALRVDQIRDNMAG
# Sequence of Insulin receptor-related protein (Homo sapiens) (P14616 27-742 limits assumed): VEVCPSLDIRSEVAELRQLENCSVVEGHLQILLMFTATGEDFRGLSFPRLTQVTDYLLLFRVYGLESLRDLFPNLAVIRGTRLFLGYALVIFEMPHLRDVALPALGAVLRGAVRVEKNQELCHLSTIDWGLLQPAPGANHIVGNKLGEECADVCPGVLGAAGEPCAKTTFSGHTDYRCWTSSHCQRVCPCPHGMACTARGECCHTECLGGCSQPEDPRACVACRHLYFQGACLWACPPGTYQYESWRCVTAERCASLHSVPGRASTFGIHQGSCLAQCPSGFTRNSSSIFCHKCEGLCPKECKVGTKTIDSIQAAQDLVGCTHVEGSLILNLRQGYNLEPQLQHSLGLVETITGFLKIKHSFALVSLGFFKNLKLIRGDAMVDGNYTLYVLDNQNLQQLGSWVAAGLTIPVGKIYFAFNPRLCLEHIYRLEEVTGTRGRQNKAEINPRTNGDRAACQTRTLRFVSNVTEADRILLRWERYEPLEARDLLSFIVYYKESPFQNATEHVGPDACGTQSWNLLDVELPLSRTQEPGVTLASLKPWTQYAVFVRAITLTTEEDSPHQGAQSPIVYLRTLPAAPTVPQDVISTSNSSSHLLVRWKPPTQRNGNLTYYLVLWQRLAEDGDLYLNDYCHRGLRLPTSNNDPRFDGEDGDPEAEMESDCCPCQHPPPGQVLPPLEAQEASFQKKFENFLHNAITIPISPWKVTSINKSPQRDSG
# Sequence of Insulin receptor-related protein (Homo sapiens) (P14616 747-1297 limits assumed): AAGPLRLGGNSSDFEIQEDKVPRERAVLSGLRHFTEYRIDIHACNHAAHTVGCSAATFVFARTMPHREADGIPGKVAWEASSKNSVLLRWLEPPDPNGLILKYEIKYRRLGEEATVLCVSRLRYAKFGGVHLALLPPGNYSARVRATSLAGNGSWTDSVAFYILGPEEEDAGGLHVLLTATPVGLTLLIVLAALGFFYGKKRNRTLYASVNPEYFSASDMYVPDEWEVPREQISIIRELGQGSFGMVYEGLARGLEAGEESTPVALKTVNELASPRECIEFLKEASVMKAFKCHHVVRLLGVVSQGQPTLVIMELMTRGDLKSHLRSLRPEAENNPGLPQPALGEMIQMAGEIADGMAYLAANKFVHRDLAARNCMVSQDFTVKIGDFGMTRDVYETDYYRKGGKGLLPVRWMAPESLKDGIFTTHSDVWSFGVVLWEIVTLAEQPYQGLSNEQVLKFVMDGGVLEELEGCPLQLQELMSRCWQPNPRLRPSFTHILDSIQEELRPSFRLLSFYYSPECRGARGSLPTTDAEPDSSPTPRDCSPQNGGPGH
SMILES,residual activity [1] [%],residual activity [2] [%],residual activity [3] [%],residual activity [4] [%],residual activity [5] [%],residual activity [6] [%],residual activity [7] [%],residual activity [8] [%],residual activity [9] [%],residual activity [10] [%]
O=[N+]([O-])/C=C/c1ccc2c(c1)OCO2,116,107,106,82,105,100,73,118,114,108
COc1cc(OC)c(/C=C2\C(=O)Nc3ccccc32)c(OC)c1,81,75,101,98,101,93,,94,105,100
C[S+]([O-])c1ccc(-c2nc(-c3ccc(F)cc3)c(-c3ccncc3)[nH]2)cc1 (stereo unspecified),113,86,109,56,100,104,112,119,107,112
O=C1c2ccccc2-c2nc3nnnn3nc21,129,108,,,,,111,,103,
O=C1Nc2ccc3ncsc3c2/C1=C/c1c[nH]cn1,41,15,119,36,67,21,59,18,16,3
N/C(=N\[N+](=O)[O-])N/N=C\c1ccc(-c2cccc([N+](=O)[O-])c2)o1,100,85,,,,,86,85,,
CC(C)(C)c1cc(C=C(C#N)C#N)cc(Br)c1O,112,,105,102,105,104,110,113,105,
CC(C)[C@H](CO)Nc1nc(Nc2cccc(Cl)c2)c2ncn(C(C)C)c2n1,45,9,83,3,68,11,,73,,
CCc1nc(-c2ccc(OC)cc2)[nH]c1-c1ccncc1,,,,,,,100,105,113,103
COc1ccc2c(c[n+](C)c3c4cc5c(cc4ccc23)OCO5)c1OC,,83,130,76,99,91,80,121,91,67
COC(=O)[C@@]1(O)C[C@H]2O[C@]1(C)n1c3ccccc3c3c4c(c5c6ccccc6n2c5c31)C(=O)NC4,-2,0,6,1,15,1,2,-1,0,0
CCn1cnc2c(Nc3cccc(Cl)c3)nc(N[C@@H]3CCCC[C@@H]3N)nc21,85,23,,,89,39,116,78,112,119
O=c1[nH]c2ccccc2n1C1CCN(Cc2ccc(-c3nc4cc5[nH]cnc5cc4nc3-c3ccccc3)cc2)CC1,106,93,124,95,99,95,120,107,110,126
O=C1NC(=O)c2c1c1c3ccccc3n3c1c1c2c2ccccc2n1C1CCC3O1,38,18,74,63,88,70,86,82,8,9
COc1ccc2c(c1)/C(=C/c1cnc[nH]1)C(=O)N2,,,,,,42,,29,48,10
c1cc(-c2cnn3cc(-c4ccc(OCCN5CCCCC5)cc4)cnc23)ccn1,81,18,,,54,9,,,,
COc1cc2ncnc(Nc3ccc(OCc4ccccc4)cc3)c2cc1OC,127,92,125,57,107,99,110,90,101,100

# — ChEMBL document CHEMBL2218924, “A broad activity screen in support of a chemogenomic map for kinase signalling research and drug discovery” (Biochem J, 2013)
